Test [1] concerns RAW-Dual. The experiment in a line: NF-kB SEAP reporter activity, fold change vs agonist alone; cytotoxicity flag (confluency mask): not cytotoxic; higher = enhanced NF-kB activity. Put shortly: (§1)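 Supernatant from RAW-Dual macrophages was read after 20 hours for IRF by QuantiLuc luminescence and for NF-κB by QuantiBlue absorbance at 620 nm. The cells (50,000 cells/well in DMEM, 384-well plates, 37 °C, 5% CO2) had received 50 nL of library stock by pin tool and, 1 h later, a PRR agonist. Reporter activity is expressed relative to agonist-alone wells as fold change, and wells were flagged cytotoxic if IncuCyte confluency was under 70% of agonist controls in both mask sets.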

The subject of test [2] is RAW-Dual. The experiment in a line: NF-kB SEAP reporter activity, fold change vs agonist alone; higher = enhanced NF-kB activity. Put shortly:
as §1

Test [3] deals with RAW-Dual. The experiment in a line: NF-kB SEAP reporter activity, fold change vs agonist alone; cytotoxicity flag (confluency mask): cytotoxic (confluency <70% of control); higher = enhanced NF-kB activity. Put shortly: as §1
Where [4] appears, read: agonist: ODN 1826 (TLR9) 0.5 ug/mL.
The mark [5] stands for this setting: agonist: Pam2CSK4 (TLR2/6) 0.1 ug/mL.
[6] abbreviates: agonist: Pam3CSK4 (TLR2/1) 0.1 ug/mL.
Where [7] appears, read: library stock concentration (final ~1000-fold dilution): 10 mM, cytotoxicity flag (confluency mask): not cytotoxic, agonist: Imiquimod (TLR7) […].
Setting [8] is: library stock concentration (final ~1000-fold dilution): 10 mM, cytotoxicity flag (confluency mask): not cytotoxic, agonist: MPLA (TLR4) […].
[9] abbreviates: library stock concentration (final ~1000-fold dilution): 10 mM, cytotoxicity flag (confluency mask): cytotoxic (confluency <70% of control), agonist: Imiquimod (TLR7) […].
Setting [10] is: library stock concentration (final ~1000-fold dilution): 10 mM, cytotoxicity flag (confluency mask): cytotoxic (confluency <70% of control), agonist: MPLA (TLR4) […].

The record followed here is the supplement of paper PMC10037445.

In all, about 2,900 compounds were measured (“NF-kB SEAP reporter activity, fold change vs agonist alone”: median about 0.99, highest 2% from about 2.6 on). What follows is part of a selection rich in the highest values, with near analogues and random picks from the rest.

Take `CC(C)CC(NC(=O)C(CCc1ccccc1)NC(=O)CN1CCOCC1)C(=O)NC(Cc1ccccc1)C(=O)NC(CC(C)C)C(=O)C1(C)CO1` (configuration not stated) (library stock concentration (final ~1000-fold dilution): 10 mM): the “NF-kB SEAP reporter activity” value worked out at 0.318 in the test with RAW-Dual [1] (agonist: LPS (TLR4) 0.1 ug/mL), 1.18 in the test on RAW-Dual [1] (setting [4]), 0.683 with RAW-Dual [1] (setting [5]) and 0.456 with RAW-Dual [1] (setting [6]).
Consider `CC(C)CC(NC(=O)C(CCc1ccccc1)NC(=O)CN1CCOCC1)C(=O)NC(Cc1ccccc1)C(=O)NC(CC(C)C)C(=O)C1(C)CO1` (configuration not stated), for which the “NF-kB SEAP reporter activity” value in the test with RAW-Dual [2] (setting [7]) was 2.33; in the test on RAW-Dual [2] (setting [8]) it was 0.832.
`CCc1c(N(CC)C2CCOCC2)cc2oc(C3CCN(C(C)C)CC3)cc2c1C(=O)NCc1c(C)cc(C)[nH]c1=O` (library stock concentration (final ~1000-fold dilution): 10 mM): the “NF-kB SEAP reporter activity” value turned out to be 1.13 in the test with RAW-Dual [1] (agonist: LPS (TLR4) 0.1 ug/mL), 0.983 in the test on RAW-Dual [1] (setting [4]), 1.04 in the test with RAW-Dual [1] (setting [5]) and 0.941 with RAW-Dual [1] (setting [6]).
For `CCc1c(N(CC)C2CCOCC2)cc2oc(C3CCN(C(C)C)CC3)cc2c1C(=O)NCc1c(C)cc(C)[nH]c1=O`, the “NF-kB SEAP reporter activity” value in the test on RAW-Dual [2] (setting [7]) was 1.34; in the test on RAW-Dual [2] (setting [8]), 1.04.
Regarding `COCC(NC(=O)c1cnc(C)s1)C(=O)NC(COC)C(=O)NC(Cc1ccccc1)C(=O)C1(C)CO1` (configuration not stated) (library stock concentration (final ~1000-fold dilution): 10 mM), the “NF-kB SEAP reporter activity” value with RAW-Dual [1] (agonist: LPS (TLR4) 0.1 ug/mL) was 0.377; in the test with RAW-Dual [1] (setting [4]), 1.25; with RAW-Dual [1] (setting [5]), 0.279; in the test with RAW-Dual [1] (setting [6]), 0.692.
In the case of `COCC(NC(=O)c1cnc(C)s1)C(=O)NC(COC)C(=O)NC(Cc1ccccc1)C(=O)C1(C)CO1` (configuration not stated), the “NF-kB SEAP reporter activity” value in the test on RAW-Dual [2] (setting [7]) is 2.34; in the test on RAW-Dual [2] (setting [8]), 1.21.
The matching figures for `Cc1nc(N)sc1-c1ccnc(Nc2ccc(N3CCOCC3)cc2)n1`: 0.996 and 1.39.
With `CC(C)(O)CNc1nc(Nc2ccnc(C(F)(F)F)c2)nc(-c2cccc(C(F)(F)F)n2)n1`, the “NF-kB SEAP reporter activity” value worked out at 1.19 in the test on RAW-Dual [2] (setting [7]) and 1.28 with RAW-Dual [2] (setting [8]).
Regarding `COc1cc(N2CCN(C)CC2)ccc1Nc1nccc(-c2cn(C)c3cnccc23)n1` (library stock concentration (final ~1000-fold dilution): 10 mM), the “NF-kB SEAP reporter activity” value came out at 1.02 with RAW-Dual [1] (agonist: LPS (TLR4) 0.1 ug/mL), 0.192 with RAW-Dual [1] (setting [4]), 1.14 in the test on RAW-Dual [1] (setting [5]) and 1.44 in the test on RAW-Dual [1] (setting [6]).
For the compound `COc1cc(N2CCN(C)CC2)ccc1Nc1nccc(-c2cn(C)c3cnccc23)n1`, the “NF-kB SEAP reporter activity” value is 0.285 in the test on RAW-Dual [2] (setting [7]) and 1.58 in the test on RAW-Dual [2] (setting [8]).
For the compound `CC(C)(O)CNc1ncc(-c2ccnc(Nc3ccnc(Cl)c3)n2)c(CC2CC2)n1` (library stock concentration (final ~1000-fold dilution): 10 mM), the “NF-kB SEAP reporter activity” value in the test with RAW-Dual [1] (agonist: LPS (TLR4) 0.1 ug/mL) was 5.81; in the test with RAW-Dual [1] (setting [4]), 0.935; in the test with RAW-Dual [1] (setting [5]) it was 1.41; in the test on RAW-Dual [1] (setting [6]), 1.8.
The matching figures for `CC(C)(O)CNc1ncc(-c2ccnc(Nc3ccncc3)n2)c(CC2CC2)n1` (library stock concentration (final ~1000-fold dilution): 10 mM): 4.13, 0.366, 0.814 and 1.66.
As for `Nc1ncc(-c2ccnc(Nc3ccncc3)n2)c(CC2CC2)n1` (library stock concentration (final ~1000-fold dilution): 10 mM), the “NF-kB SEAP reporter activity” value stood at 4.89 with RAW-Dual [3] (agonist: LPS (TLR4) 0.1 ug/mL), 0.424 in the test on RAW-Dual [3] (setting [4]), 0.975 in the test on RAW-Dual [3] (setting [5]) and 1.51 with RAW-Dual [3] (setting [6]).
Regarding `CC(C)(O)CNc1ncc(-c2ccnc(Nc3ccnc(Cl)c3)n2)c(CC2CC2)n1`, the “NF-kB SEAP reporter activity” value in the test with RAW-Dual [2] (setting [7]) is 0.784; in the test with RAW-Dual [2] (setting [8]), 2.07.
With `CC(C)(O)CNc1nc(Nc2ccnc(C(F)(F)F)c2)nc(-c2cccc(C(F)(F)F)n2)n1` (library stock concentration (final ~1000-fold dilution): 10 mM), the “NF-kB SEAP reporter activity” value turned out to be 1.51 in the test on RAW-Dual [1] (agonist: LPS (TLR4) 0.1 ug/mL), 1.61 in the test on RAW-Dual [1] (setting [4]), 1.09 with RAW-Dual [1] (setting [5]) and 1.59 in the test on RAW-Dual [1] (setting [6]).
As for `CC(C)(O)CNc1ncc(-c2ccnc(Nc3ccncc3)n2)c(CC2CC2)n1`, the “NF-kB SEAP reporter activity” value amounted to 0.914 in the test on RAW-Dual [2] (setting [7]) and 2.18 with RAW-Dual [2] (setting [8]).
Turning to `Cc1nc(N)sc1-c1ccnc(Nc2ccc(N3CCOCC3)cc2)n1` (library stock concentration (final ~1000-fold dilution): 10 mM), the “NF-kB SEAP reporter activity” value stood at 0.713 in the test on RAW-Dual [1] (agonist: LPS (TLR4) 0.1 ug/mL), 0.256 in the test on RAW-Dual [1] (setting [4]), 0.401 with RAW-Dual [1] (setting [5]) and 0.522 in the test on RAW-Dual [1] (setting [6]).
As to `Nc1ncc(-c2ccnc(Nc3ccncc3)n2)c(CC2CC2)n1`, the “NF-kB SEAP reporter activity” value in the test on RAW-Dual [2] (setting [9]) stood at 0.641; in the test with RAW-Dual [2] (setting [10]), 2.13.
On to `CCNC1CC(C)S(=O)(=O)c2sc(S(N)(=O)=O)cc21.Cl` (configuration not stated), for which the “NF-kB SEAP reporter activity” value is 0.908 with RAW-Dual [2] (library stock concentration (final ~1000-fold dilution): 10 mM water, cytotoxicity flag (confluency mask): not cytotoxic, agonist: Imiquimod (TLR7) […]) and 0.982 in the test on RAW-Dual [2] (library stock concentration (final ~1000-fold dilution): 10 mM water, cytotoxicity flag (confluency mask): not cytotoxic, agonist: MPLA (TLR4) […]).
For `CCNC1CC(C)S(=O)(=O)c2sc(S(N)(=O)=O)cc21.Cl` (configuration not stated) (library stock concentration (final ~1000-fold dilution): 10 mM water), the “NF-kB SEAP reporter activity” value was determined as 1.49 with RAW-Dual [1] (agonist: LPS (TLR4) 0.1 ug/mL), 1.13 in the test on RAW-Dual [1] (setting [4]), 1.09 with RAW-Dual [1] (setting [5]) and 0.997 in the test on RAW-Dual [1] (setting [6]).
As for `CCc1ccc(OCc2ccccc2C(=O)Nc2ccc3nc(C)cc(N)c3c2)cc1.Cl`, the figures for the “NF-kB SEAP reporter activity” value in the test with RAW-Dual [2] (setting [9]) and in the test with RAW-Dual [2] (setting [10]) were 0.265 and 0.216, respectively.
For `CCc1ccc(OCc2ccccc2C(=O)Nc2ccc3nc(C)cc(N)c3c2)cc1.Cl` (library stock concentration (final ~1000-fold dilution): 10 mM), the “NF-kB SEAP reporter activity” value in the test on RAW-Dual [3] (agonist: LPS (TLR4) 0.1 ug/mL) was found to be 0.212; with RAW-Dual [3] (setting [4]) it was 0.198; in the test with RAW-Dual [3] (setting [5]) it was 0.0939; in the test on RAW-Dual [3] (setting [6]), 0.336.
As to `CCCN1CCCCC1C(=O)Nc1c(C)cccc1C` (configuration not stated), the “NF-kB SEAP reporter activity” value in the test with RAW-Dual [2] (setting [8]) was 1.09.
Turning to `CCCN1CCCCC1C(=O)Nc1c(C)cccc1C` (configuration not stated) (library stock concentration (final ~1000-fold dilution): 10 mM), the “NF-kB SEAP reporter activity” value in the test on RAW-Dual [1] (agonist: LPS (TLR4) 0.1 ug/mL) was found to be 1.03; in the test on RAW-Dual [1] (setting [4]), 1.03; in the test with RAW-Dual [1] (setting [5]) it was 0.952; with RAW-Dual [1] (setting [6]) it was 1.06.
`Cc1ccc(C(=O)N(CCCN)C(c2nc3cc(Cl)ccc3c(=O)n2Cc2ccccc2)C(C)C)cc1` (configuration not stated): the “NF-kB SEAP reporter activity” value in the test on RAW-Dual [2] (setting [9]) amounted to 1.41; with RAW-Dual [2] (setting [10]), 0.878.
For `Cc1ccc(C(=O)N(CCCN)C(c2nc3cc(Cl)ccc3c(=O)n2Cc2ccccc2)C(C)C)cc1` (configuration not stated) (library stock concentration (final ~1000-fold dilution): 10 mM), the “NF-kB SEAP reporter activity” value in the test on RAW-Dual [3] (agonist: LPS (TLR4) 0.1 ug/mL) amounted to 0.331; in the test with RAW-Dual [3] (setting [4]) it was 0.254; in the test with RAW-Dual [3] (setting [5]), 0.0886; in the test on RAW-Dual [3] (setting [6]), 0.27.
